Most compounds without a hit are left out; they make up all but 2.3% or so of the library.
mHtt clearance: clearance of mutant huntingtin inclusions, primary screen, imaging, HeLa Exon1htt(103Q)mCFP, confocal imaging; inhibition, % at 1.5 µM; aggregate imaging; zero = plate's median compound well; AID 853, 2007; hit rate 0.42% among 47,000;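 active = inhibition of aggregate fluorescence above about 70%, also judged a hit by eye on the cell image, limit read from the data, passing the limit was not always enough; inconclusive = no rule stated for this call; inactive = not judged a hit on image review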;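 also: cells exposed to compound for three days before fixation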
HTR1E antagonist: 5-HT1E receptor antagonists, primary screen, cell-based, HTS. inhibition, % at 6 µM. hit rate 0.99% among 65,000. 5-hydroxytryptamine receptor 1E (Homo sapiens), P28566. CHO 5-HT1E Ga15 NFAT-bla reporter, FRET, antagonist;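 active = inhibition above a set limit, the mean inhibition across every tested compound plus 3 SD, cut at about 29% in these data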;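 also: signal is the 460 over 535 nm emission ratio of beta-lactamase substrate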
5HT1a antag: human 5-HT1a receptor antagonists, primary screen, cell-based, CHO, Ga15 NFAT-bla reporter; 5-hydroxytryptamine receptor 1A (Homo sapiens), P08908; CHO 5-HT1a Ga15 NFAT-bla reporter, antagonist mode; inhibition, % at 10 µM; hit rate 0.68% among 62,000;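 active = inhibition above the mean of all tested compounds plus 3 SD, cut at about 43% in these data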;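 also: receptor stimulated by 5-CT agonist at 100 nM near EC80; beta-lactamase reporter measured by ratiometric fluorescence of a cleavable substrate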
Target sequence (P08908 whole entry, looked up): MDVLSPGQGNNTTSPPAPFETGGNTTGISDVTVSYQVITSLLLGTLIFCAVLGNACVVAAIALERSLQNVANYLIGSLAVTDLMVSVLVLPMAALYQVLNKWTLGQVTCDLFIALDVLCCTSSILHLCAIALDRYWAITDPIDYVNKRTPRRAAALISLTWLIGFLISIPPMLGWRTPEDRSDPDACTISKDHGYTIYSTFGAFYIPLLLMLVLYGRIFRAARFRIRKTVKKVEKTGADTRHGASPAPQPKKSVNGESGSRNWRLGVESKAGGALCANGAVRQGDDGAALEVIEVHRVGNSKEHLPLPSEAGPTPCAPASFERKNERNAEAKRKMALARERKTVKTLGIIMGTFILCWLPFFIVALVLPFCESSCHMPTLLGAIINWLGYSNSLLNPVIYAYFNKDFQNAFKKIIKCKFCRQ
5HT1E ag: 5-HT1E receptor agonists, primary screen, cell-based, HTS; 5-hydroxytryptamine receptor 1E (Homo sapiens), P28566; CHO 5-HT1E Ga15 NFAT-bla reporter, FRET; 0% DMSO wells, 100% control agonist wells; activation, % at 6 µM; hit rate 0.69% among 65,000; AID 574, 2007;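 active = activation above a set limit, the screen-wide mean activation plus 3 SD, cut at about 8.5% in these data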
HTR1A agonist: human 5-HT1a receptor agonists, primary screen, cell-based, CHO, Ga15 NFAT-bla reporter; 5-hydroxytryptamine receptor 1A (Homo sapiens), P08908; CHO 5-HT1a Ga15 NFAT-bla reporter, FRET ratio; 0% basal, 100% maximal reference agonist; activation, % at 10 µM; hit rate 0.56% among 65,000; AID 567, 2006;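 active = activation above the screen-wide mean activation plus 3 SD, cut at about 19% in these data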
Of the large screens only hits and unclear results are named; the others gave an inactive call.

CCCC(c1nnnn1Cc1ccco1)N1CCN(c2cc(Cl)ccc2C)CC1 (stereo unspecified)	5HT1a antag 51 (no result: mHtt clearance)
Cc1cc(C(=O)CSc2nnc(C3COc4ccccc4O3)n2C)c(C)n1-c1ccc(F)cc1 (stereo unspecified)	HTR1E antagonist 30
COc1cc(C2=NOC(C(=O)NCc3ccc(F)cc3)C2)cc(OC)c1OC (stereo unspecified)	HTR1E antagonist 69.8, 5HT1a antag 55.6
Fc1ccccc1N1CCN(C(c2cccs2)c2nnnn2CCc2ccccc2)CC1 (stereo unspecified)	5HT1a antag 57 (no result: mHtt clearance)
COc1ccc(S(=O)(=O)N(CC(=O)NCc2ccco2)C2CCCCC2)cc1OC	none (no result: mHtt clearance)
Cc1ccc(Nc2nc(C(=O)N3CCC(C(=O)N4CCN(C)CC4)CC3)cs2)cc1	none
CCOc1ccc(Nc2nc(C)cc(C)c2C#N)cc1	mHtt clearance 77
O=C(Cc1ccccc1)NCc1nc2ccccc2[nH]1	mHtt clearance 88
COCCOC(=O)c1[nH]c2c(c1C)C(=O)CC(c1ccccc1)C2 (stereo unspecified)	HTR1E antagonist 66.7 (no result: mHtt clearance)
CCCCOC(=O)Nc1ccc(C)c(Cl)c1	none (no result: HTR1E antagonist, 5HT1a antag, 5HT1E ag, HTR1A agonist)
N=c1sccn1CC(=O)Nc1cccc2ccccc12	none (no result: HTR1E antagonist, 5HT1a antag, 5HT1E ag, HTR1A agonist)
O=C(c1c(F)cccc1F)N1CCN(c2cccc(C(F)(F)F)c2)CC1	none (no result: mHtt clearance)
O=S1(=O)C=C(Sc2nc3cc(Cl)ccc3o2)c2ccccc21	HTR1E antagonist 80, 5HT1a antag 94
CCNc1nc(C)c2cc(Br)c(=O)n(CC)c2n1	HTR1E antagonist 58 (no result: mHtt clearance)
O=C(OCn1nnc2ccccc2c1=O)c1cc2ccccc2o1	none (no result: mHtt clearance)
CCCCCCc1cc2cc(C(=O)NC)c(=N)oc2cc1O	HTR1A agonist 32.7 (no result: 5HT1a antag)
Cc1n[nH]c(C)c1S(=O)(=O)N(CC(=O)Nc1ccc2c(c1)OCCO2)c1ccc(C(C)C)cc1	none (no result: mHtt clearance)
COC(=O)c1[nH]c2c(c1C)C(=O)CC(c1cccs1)C2 (stereo unspecified)	HTR1E antagonist 57.5 (no result: mHtt clearance)
Nc1cc(C(=O)O)ccc1Nc1ccc(F)c(F)c1	5HT1E ag 33.2
COc1ccc(S(=O)(=O)N(Cc2ccccc2)Cc2nc(-c3ccccc3)no2)cc1	none
CSCCOC(=O)c1[nH]c2c(c1C)C(=O)CC(c1ccco1)C2 (stereo unspecified)	HTR1E antagonist 56.6 (no result: mHtt clearance)
COc1ccc(C2=NOC(C(=O)NCc3ccc(F)cc3)C2)cc1OC (stereo unspecified)	mHtt clearance inconclusive, HTR1E antagonist 69.8
Cn1c(=O)c(C(=O)c2ccccc2)nc2ccccc21	mHtt clearance 77.1
Cc1cc(C)nc(NS(=O)(=O)c2ccc(N)cc2)n1	none (no result: mHtt clearance, 5HT1a antag)
CC(C)Oc1ccc(/C(O)=C2/C(=O)C(=O)N(CCCN3CCOCC3)C2c2ccncc2)cc1 (stereo unspecified)	none (no result: mHtt clearance)
COc1cccc(C2=NOC(C(=O)NCc3ccc(F)cc3)C2)c1 (stereo unspecified)	none (no result: mHtt clearance)
COc1ccccc1OCC(O)Cn1c(=N)n(CCN2CCCCC2)c2ccccc21 (stereo unspecified)	5HT1a antag 71
CC(C)Cn1nc(NS(=O)(=O)c2ccccc2)c2cc3ccccc3nc21	none
N=c1n(CCN2CCCCC2)c2ccccc2n1CC(O)COc1ccccc1 (stereo unspecified)	5HT1a antag 49 (no result: mHtt clearance)
COc1ccccc1CN(Cc1ccco1)S(=O)(=O)c1ccc(-n2cnnn2)c(OC)c1	none (no result: mHtt clearance)
COc1ccc(-c2nc(-c3cccs3)c(-c3cccs3)[nH]2)cc1O	none
O=C(NCCc1ccccc1)C1CCCN(S(=O)(=O)c2cccs2)C1 (stereo unspecified)	none
COc1cccc(CN(C)CC(=O)NC(=O)NCc2ccco2)c1	none (no result: mHtt clearance)
Cc1c(C(=O)OCCOC(C)C)[nH]c2c1C(=O)CC(c1ccco1)C2 (stereo unspecified)	HTR1E antagonist 81.1, 5HT1a antag 62.8 (no result: mHtt clearance)
CCOc1ccc(-n2c(Cc3ccccc3)nnc2SCc2c(C)noc2C)cc1	none
CCOC(=O)C(C(C)=O)c1c(Br)c(O)c(O)c2c(C(=O)c3ccc(C)cc3)coc12 (stereo unspecified)	5HT1a antag 45
CC(C)Oc1cccc(C(=O)Nc2ccccc2N2CCOCC2)c1	HTR1E antagonist 32 (no result: mHtt clearance)

Assay outcomes as filed in PubChem.
